Laboratory results: PubChem BioAssay AID1159580 (chemical genetic matrix, 2015)
Out of some 5,500 compounds screened, about 2,000 (36%) were called active. Roughly 18% stayed inconclusive and do not appear here. Cut-off read from the data, not from the text of the source: active = normalized growth mostly below about 0.91 (no sharp cut-off); inconclusive = no clear call, values can overlap the other calls; inactive = mostly above about 0.92. The list shows a part of the results.

Assay: chemical genetic growth profiling, strain panel (AID 1159580);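 note: tested at 20 µM; growth read once vehicle control cultures reached saturation at 30 °C; 1 = growth at the plate median or of vehicle wells; lower values mean less growth of the strain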
Details: growth OD
[1] = S. cerevisiae deletion strains, locus YAL013W, strain DEP1, active compounds read low
[2] = S. cerevisiae deletion strains, locus YBR229C, strain ROT2, active compounds read low
[3] = S. cerevisiae deletion strains, locus YDL101C, strain DUN1, active compounds read low
[4] = S. cerevisiae deletion strains, locus YDR150W, strain NUM1, active compounds read low
[5] = S. cerevisiae deletion strains, locus YEL061C, strain CIN8, active compounds read low
[6] = S. cerevisiae deletion strains, locus YGR078C, strain PAC10, active compounds read low
[7] = S. cerevisiae deletion strains, locus YHR030C, strain SLT2, active compounds read low
[8] = S. cerevisiae deletion strains, locus YHR087W, strain rtc3, active compounds read low
[9] = S. cerevisiae deletion strains, locus YJL187C, strain SWE1, active compounds read low
[10] = S. cerevisiae deletion strains, locus YJR043C, strain POL32, active compounds read low
[11] = S. cerevisiae deletion strains, locus YJR075W, strain HOC1, active compounds read low
[12] = S. cerevisiae deletion strains, locus YKL190W, strain CNB1, active compounds read low
[13] = S. cerevisiae deletion strains, locus YLR039C, strain RIC1, active compounds read low
[14] = S. cerevisiae deletion strains, locus YLR058C, strain SHM2 (second series), active compounds read low
[15] = S. cerevisiae deletion strains, locus YLR085C, strain ARP6, active compounds read low
[16] = S. cerevisiae deletion strains, locus YLR262C, strain YPT6, active compounds read low
[17] = S. cerevisiae deletion strains, locus YML094W, strain GIM5, active compounds read low
[18] = S. cerevisiae deletion strains, locus YMR219W, strain ESC1, active compounds read low
[19] = S. cerevisiae deletion strains, locus YMR263W, strain SAP30, active compounds read low
[20] = S. cerevisiae deletion strains, locus YNL153C, strain GIM3, active compounds read low
[21] = S. cerevisiae deletion strains, locus YNL298W, strain CLA4 (second series), active compounds read low
[22] = S. cerevisiae deletion strains, locus YNL322C, strain KRE1, active compounds read low
[23] = S. cerevisiae deletion strains, locus YNR030W, strain Alg12, active compounds read low
[24] = S. cerevisiae deletion strains, locus YPL055C, strain LGE1, active compounds read low
[25] = S. cerevisiae deletion strains, locus YPL241C, strain CIN2, active compounds read low
[26] = S. cerevisiae deletion strains, locus YPR135W, strain CTF4, active compounds read low

Measured: normalized growth

O=C(O)CCCNCc1cccc2ccccc12
inactive: [1] 1.01 | [2] 1.01 | [3] 0.998 | [4] 0.984 | [5] 1.01 | [6] 1.01 | S. cerevisiae deletion strains, locus YGR229C, strain SMI1, active compounds read low 1 | [7] 1.02 | [8] 1.01 | [9] 1 | [10] 1.01 | [11] 0.974 | [12] 1 | [13] 1 | [14] 1 | [15] 1.01 | [16] 0.999 | [17] 1.07 | [18] 0.992 | [19] 1 | [20] 0.992 | [21] 1 | [22] 1.01 | [23] 1 | [24] 1.03 | [25] 1.06 | [26] 1.05

N/C(Cc1cccc2ccccc12)=N/O
active: [25] 1.22 [resistant]
inactive: [1] 1 | [2] 1.02 | [3] 1.01 | [4] 0.986 | [5] 1.02 | [6] 1.01 | [7] 1.02 | [8] 1.02 | [9] 1.02 | [10] 1.02 | [11] 1.05 | [12] 1.02 | [13] 1.06 | [14] 1.01 | [15] 1.14 | [16] 1.02 | [17] 1.01 | [18] 1.03 | [19] 1.04 | S. cerevisiae deletion strains, locus YMR307W, strain GAS1, active compounds read low 1.17 | [20] 0.997 | [21] 1.02 | [22] 1 | [23] 1 | S. cerevisiae deletion strains, locus YOL006C, strain TOP1, active compounds read low 1.05 | [24] 0.897 | [26] 0.945 | S. cerevisiae strains, strain wild type, active compounds read low 1.02

N/C(Cc1cccc2ccccc12)=N/OC(=O)c1ccc(Cl)cc1
inactive: S. cerevisiae deletion strains, locus YAR019C, strain CDC15, active compounds read low 0.954 | S. cerevisiae deletion strains, locus YBL105C, strain PKC1, active compounds read low 0.952 | S. cerevisiae deletion strains, locus YBR135W, strain CKS1, active compounds read low 0.947 | S. cerevisiae deletion strains, locus YBR136W, strain MEC1, active compounds read low 0.93 | S. cerevisiae deletion strains, locus YBR160W, strain CDC28, active compounds read low 0.928 | S. cerevisiae deletion strains, locus YDL017W, strain CDC7, active compounds read low 0.949 | S. cerevisiae deletion strains, locus YDL028C, strain MPS1, active compounds read low 0.916 | [3] 0.961 | S. cerevisiae deletion strains, locus YDL108W, strain KIN28, active compounds read low 0.934 | S. cerevisiae deletion strains, locus YDL132W, strain cdc53, active compounds read low 0.951 | S. cerevisiae deletion strains, locus YDL214C, strain PRR2, active compounds read low 0.85 | S. cerevisiae deletion strains, locus YDR052C, strain DBF4, active compounds read low 0.967 | S. cerevisiae deletion strains, locus YDR054C, strain cdc34, active compounds read low 0.952 | S. cerevisiae deletion strains, locus YDR226W, strain ADK1, active compounds read low 0.954 | S. cerevisiae deletion strains, locus YDR477W, strain SNF1, active compounds read low 0.937 | S. cerevisiae deletion strains, locus YER123W, strain YCK3, active compounds read low 0.878 | S. cerevisiae deletion strains, locus YER133W, strain GLC7, active compounds read low 0.889 | S. cerevisiae deletion strains, locus YFL009W, strain cdc4, active compounds read low 0.938 | S. cerevisiae deletion strains, locus YFL029C, strain CAK1, active compounds read low 0.936 | S. cerevisiae deletion strains, locus YFR003C, strain YPI1, active compounds read low 0.955 | S. cerevisiae deletion strains, locus YFR019W, strain FAB1, active compounds read low 0.928 | S. cerevisiae deletion strains, locus YFR028C, strain CDC14, active compounds read low 0.956 | S. cerevisiae deletion strains, locus YGR040W, strain KSS1, active compounds read low 0.937 | S. cerevisiae deletion strains, locus YGR052W, strain FMP48, active compounds read low 0.941 | S. cerevisiae deletion strains, locus YGR092W, strain DBF2, active compounds read low 0.931 | S. cerevisiae deletion strains, locus YHR079C, strain IRE1, active compounds read low 0.965 | S. cerevisiae deletion strains, locus YHR082C, strain KSP1, active compounds read low 0.953 | S. cerevisiae deletion strains, locus YHR205W, strain SCH9, active compounds read low 0.835 | S. cerevisiae deletion strains, locus YIL147C, strain SLN1, active compounds read low 0.94 | S. cerevisiae deletion strains, locus YJL095W, strain BCK1, active compounds read low 0.874 | S. cerevisiae deletion strains, locus YJL128C, strain PBS2, active compounds read low 0.935 | S. cerevisiae deletion strains, locus YJL157C, strain FAR1, active compounds read low 0.899 | S. cerevisiae deletion strains, locus YJR016C, strain ILV3, active compounds read low 0.962 | S. cerevisiae deletion strains, locus YJR066W, strain TOR1 (second series), active compounds read low 0.879 | S. cerevisiae deletion strains, locus YJR066W, strain TOR1, active compounds read low 0.847 | S. cerevisiae deletion strains, locus YKL048C, strain ELM1, active compounds read low 0.967 | S. cerevisiae deletion strains, locus YKL067W, strain YNK1, active compounds read low 0.846 | S. cerevisiae deletion strains, locus YKL101W, strain HSL1, active compounds read low 0.939 | S. cerevisiae deletion strains, locus YKL193C, strain SDS22, active compounds read low 0.978 | S. cerevisiae deletion strains, locus YKL203C, strain TOR2, active compounds read low 0.969 | S. cerevisiae deletion strains, locus YLR133W, strain CKI1, active compounds read low 0.876 | S. cerevisiae deletion strains, locus YLR403W, strain SFP1, active compounds read low 0.919 | S. cerevisiae deletion strains, locus YML070W, strain DAK1, active compounds read low 0.892 | S. cerevisiae deletion strains, locus YMR001C, strain CDC5, active compounds read low 0.963 | S. cerevisiae deletion strains, locus YMR205C, strain PFK2 (second series), active compounds read low 0.872 | S. cerevisiae deletion strains, locus YMR277W, strain FCP1, active compounds read low 0.925 | S. cerevisiae deletion strains, locus YNL006W, strain LST8, active compounds read low 0.977 | S. cerevisiae deletion strains, locus YNL020C, strain ARK1, active compounds read low 0.909 | S. cerevisiae deletion strains, locus YNL161W, strain CBK1, active compounds read low 0.963 | S. cerevisiae deletion strains, locus YNL183C, strain NPR1, active compounds read low 0.92 | S. cerevisiae deletion strains, locus YNL207W, strain RIO2, active compounds read low 0.932 | S. cerevisiae deletion strains, locus YNL222W, strain SSU72, active compounds read low 0.95 | S. cerevisiae deletion strains, locus YNL307C, strain MCK1 (second series), active compounds read low 0.941 | S. cerevisiae deletion strains, locus YOL078W, strain AVO1, active compounds read low 0.943 | S. cerevisiae deletion strains, locus YOL136C, strain PFK27, active compounds read low 0.927 | S. cerevisiae deletion strains, locus YOR061W, strain CKA2, active compounds read low 0.892 | S. cerevisiae deletion strains, locus YOR119C, strain RIO1, active compounds read low 0.917 | S. cerevisiae deletion strains, locus YOR231W, strain MKK1, active compounds read low 0.926 | S. cerevisiae deletion strains, locus YOR329C, strain SCD5, active compounds read low 0.968 | S. cerevisiae deletion strains, locus YPL031C, strain PHO85, active compounds read low 0.915 | S. cerevisiae deletion strains, locus YPL153C, strain RAD53, active compounds read low 0.927 | S. cerevisiae deletion strains, locus YPL204W, strain HRR25, active compounds read low 0.922 | S. cerevisiae deletion strains, locus YPL209C, strain IPL1, active compounds read low 0.964 | S. cerevisiae deletion strains, locus YPL256C, strain CLN2, active compounds read low 0.888 | S. cerevisiae deletion strains, locus YPR025C, strain CCL1, active compounds read low 0.947 | S. cerevisiae deletion strains, locus YPR106W, strain ISR1, active compounds read low 0.986 | S. cerevisiae deletion strains, locus YPR111W, strain DBF20, active compounds read low 0.916 | S. cerevisiae deletion strains, strain NNK1, active compounds read low 0.948 | S. cerevisiae deletion strains, strain TSCII, active compounds read low 0.926
active: [7] 0.666 | S. cerevisiae deletion strains, locus YLR113W, strain HOG1, active compounds read low 0.858

CCc1cccc(N(C)C(N)=Nc2cccc3ccccc23)c1
inactive: S. cerevisiae deletion strains, locus YAL040C, strain CLN3, active compounds read low 0.98 | S. cerevisiae deletion strains, locus YCL061C, strain MRC1 (second series), active compounds read low 0.989 | [4] 0.998 | S. cerevisiae deletion strains, locus YER002W, strain NOP16, active compounds read low 1.03 | [6] 0.97 | [11] 0.983 | S. cerevisiae deletion strains, locus YNL175C, strain NOP13, active compounds read low 1.03 | S. cerevisiae deletion strains, locus YNL197C, strain WHI3, active compounds read low 1 | S. cerevisiae deletion strains, locus YNL224C, strain SQS1, active compounds read low 0.993 | S. cerevisiae deletion strains, locus YOR083W, strain WHI5 (second series), active compounds read low 0.931 | [25] 0.989
